NOD2-RIPK2 inh: inhibitors of human NOD2-RIPK2 interaction | O43353 | CHO BLA complementation NOD2-RIPK2, CCF4 ratio | inhibition, % at 4.98 µM | 0.38% of 360,000 active | AID 624267; in the data active means inhibition above about 21%
Target sequence (O43353 whole entry, looked up): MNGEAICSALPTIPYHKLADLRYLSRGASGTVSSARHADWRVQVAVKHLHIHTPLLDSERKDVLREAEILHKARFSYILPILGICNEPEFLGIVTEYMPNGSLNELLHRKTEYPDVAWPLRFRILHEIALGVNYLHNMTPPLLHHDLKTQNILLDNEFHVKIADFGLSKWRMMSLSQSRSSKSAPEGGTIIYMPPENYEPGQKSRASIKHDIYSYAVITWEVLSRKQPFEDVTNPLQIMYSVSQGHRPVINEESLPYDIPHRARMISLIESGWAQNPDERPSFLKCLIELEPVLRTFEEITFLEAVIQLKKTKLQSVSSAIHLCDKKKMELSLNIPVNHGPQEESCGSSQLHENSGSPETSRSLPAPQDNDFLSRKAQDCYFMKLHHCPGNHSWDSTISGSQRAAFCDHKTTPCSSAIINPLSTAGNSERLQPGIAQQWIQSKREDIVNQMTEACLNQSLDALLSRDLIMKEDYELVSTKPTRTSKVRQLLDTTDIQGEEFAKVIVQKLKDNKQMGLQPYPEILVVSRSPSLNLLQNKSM
TMEM16A inh: blocks the mouse calcium-activated chloride channel TMEM16A; HEK293 TMEM16A/YFP iodide influx fluorescence, ionomycin; 1.2% of 310,000 active; Q8BHY3; normalized B-score (activity score, 25-100; higher = stronger inhibition) at 10 µM;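 active means ratio plate-corrected score three or more library SD toward inhibition, starting fluorescence score within five deviations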;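 further: score derived from kinetic fluorescence span divided by baseline fluorescence per well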
TLR9-MyD88 inh: inhibitors of human TLR9-MyD88 binding | Q9NR96+Q99836 | inhibition, % at 4.98 µM | CHO BLA complementation TLR9-MyD88, CCF4 FRET ratio | 0.21% of 340,000 active;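 active means inhibition above the mean over all tested compounds plus 3 SD, cut at about 21% in these data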
TLR4 MyD88 comp: inhibitors of human TLR4-MyD88 binding. HeLa CL3-4 TLR4/MyD88 BLA complementation, FRET ratio. AID 861. inhibition, % at 8.4 µM. O00206+Q99836. 0.18% of 200,000 active; in the data active means inhibition above about 25%
GRK2 aptamer HTS: human GRK2 inhibition via aptamer displacement; 0.59% of 330,000 active; inhibition of aptamer binding, % at 10 µM; bead flow cytometry, FAM-aptamer displacement from GRK2; AID 488847;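 active means inhibition of aptamer binding above 40%, roughly 3 SD of noise, on plates passing a quality check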;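 further: median bead fluorescence of bound FAM aptamer so fluorescent compounds give negative values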
ANO1 activ: activators or potentiators of mouse TMEM16A chloride channel | B-score at 10 µM | Q8BHY3 | HEK293 TMEM16A/YFP-H148Q/I152L, iodide quench fluorescence; stronger effect = lower value | 0.3% of 340,000 active;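 active means fluorescence-ratio B-score plate-corrected deviation score at least 3 library SD below zero, with starting fluorescence score within 5 deviations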;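 further: channel opened by trigger with iodide after compound preincubation; score built on the fluorescence ratio of max minus min over baseline; more negative score means more quench and so TMEM16A activation or potentiation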
TMEM16A reconf: re-confirmation of mouse TMEM16A chloride channel inhibitors. shares compounds with TMEM16A inh. HEK293 TMEM16A/YFP-H148Q, iodide quench fluorescence; ionomycin added to raise cell calcium. inhibition, % at 10 µM. 39% of 2,300 active. AID 652189;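 active means mean duplicate percent inhibition, scaled so buffer wells are 0 and the reference blocker 100, over three buffer SD above buffer mean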
TMEM16A Ca cntr: alters calcium mobilization in TMEM16A HEK293 cells, counter-screen | calcium response (% of ionomycin), % at 10 µM | shares compounds with TMEM16A inh | AID 652231 | 2% of 2,300 active | TMEM16A/YFP HEK293, Fluo4 calcium mobilization;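 active means duplicate-averaged calcium signal over 20% of the ionomycin maximum, relative to buffer baseline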;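 further: each well's signal is peak minus trough fluorescence divided by its pre-addition baseline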
YFP-HEK293 quench: parental YFP-HEK293 iodide quench counter-screen activity; AID 652233; 2,300 tested, under 10 active; YFP ratio F(max-min)/F0 at 10 µM; ionomycin; shares compounds with TMEM16A inh;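 active means yellow fluorescent protein signal ratio exceeding the buffer control mean by over 5 SD of those controls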;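 further: ratio is mean of duplicate wells from kinetic YFP trace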
ClC-1 inh: rat ClC-1 inhibition, TMEM16A specificity screen; CHO ClC-1-YFP, iodide influx fluorescence quench; iodide control reads 0, buffer control 100; ratio percent, % at 10 µM; 2,300 tested, under 10 active; AID 652236; shares compounds with TMEM16A inh;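 active means duplicate-mean ratio percent above the mean of iodide-only control wells, which defines zero, plus 5 of their SD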;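 further: higher percent means stronger block of ClC-1 iodide influx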
Numbers stand for hits; – = inactive; · = no result shown. This is a sample that favours compounds with a hit; in the whole collection about 2.2% have one here.

SMILES	NOD2-RIPK2 inh	TMEM16A inh	TLR9-MyD88 inh	TLR4 MyD88 comp	GRK2 aptamer HTS	ANO1 activ	TMEM16A reconf	TMEM16A Ca cntr	YFP-HEK293 quench	ClC-1 inh
Cc1nc2ccccc2cc1OCc1ccccc1	–	100	–	–	–	–	32.0%	–	–	–
CCOc1ccc2c(c1)C(C)=CC(C)(C)N2S(=O)(=O)c1ccc(NC(C)=O)cc1	–	–	–	·	–	–	·	·	·	·
CCC1(C)Cc2c(sc3[nH]c(=O)[nH]c(=O)c23)CS1 (centres undefined)	–	100	–	–	–	–	–	–	–	–
COc1ccc(N2CCn3c2nc2c3c(=O)n(CCCc3ccccc3)c(=O)n2C)c(OC)c1	–	100	–	–	–	–	22%	–	–	–
Cc1cc(C)n(CCNC(=O)c2ccc3c(c2)OCO3)n1	–	–	–	·	–	–	·	·	·	·
CC(=O)Nc1ccc(Oc2cc(C#N)c(C#N)cc2N2CCCCCC2)cc1	–	100	–	–	–	–	–	–	–	–
CN(C)S(=O)(=O)N1C(=O)c2ccccc2C1=O	–	–	–	·	–	–	·	·	·	·
CCCc1cc(=O)oc2cc(C)cc(OC(C)C(=O)N[C@@H](Cc3c[nH]c4ccccc34)C(=O)O)c12 (some centres undefined)	–	–	–	·	–	–	·	·	·	·
O=C(CN(Cc1ccc(F)cc1)S(=O)(=O)c1ccc(S(=O)(=O)N2CCOCC2)cc1)Nc1ccccc1	–	–	–	–	–	–	·	·	·	·
Cc1nnc2ccc(N3CCC4(CC3)OCCO4)nn12	–	–	–	–	–	–	·	·	·	·
COc1ccc(Cl)cc1C(=O)O/N=C(\N)c1ccccn1	–	–	–	·	–	–	·	·	·	·
COc1ccccc1NC(=O)c1cc2cc(Br)ccc2cc1O	–	100	–	·	–	–	76%	–	–	–
CC(C)(C)n1ncc2c(=O)n(CC(=O)NC3CCCCC3)cnc21	–	–	–	–	–	–	·	·	·	·
CC(C)Oc1ncnc2c1[nH]c1ccccc12	–	25	–	·	–	–	–	–	–	–
O=C(NCc1ccccc1)c1cc(C2COCCN2C(=O)C2CC2)on1 (centres undefined)	–	·	·	·	·	·	·	·	·	·
O=C(COc1ccc2ccccc2c1)Nc1ccncc1	–	25	–	–	–	–	–	–	–	–
CCn1c(SCC(=O)N2CCOCC2)nc2oc3c(Cl)cc(Cl)cc3c(=O)c2c1=O	·	–	·	–	–	·	32%	–	–	–
CCN(CC)S(=O)(=O)c1cc(NS(=O)(=O)c2cccc(Cl)c2)ccc1C	–	25	–	–	–	–	28%	–	–	–
Cc1cc(N2CCN(S(=O)(=O)c3ccc(Cl)c(Cl)c3)CC2)c2ccccc2n1	–	100	–	–	–	–	–	–	–	–
CCc1c(C)nc(SCC(=O)Nc2ccc3c(c2)OCCO3)[nH]c1=O	–	–	–	–	–	–	·	·	·	·
COc1ccc(OC)c(/C=C2/Sc3ccccc3C2=O)c1	–	–	–	–	–	–	–	–	–	–
O=C(c1ccc(F)cc1)C1CCN(C(=O)N2CCOCC2)CC1	–	–	–	–	–	–	–	–	–	–
CC(C)Cc1csc(NC(=O)c2ccc(Br)cc2)c1C(=O)O	–	100	–	·	–	–	–	–	–	–
CCOCCCNC(=O)CCc1ccc(-n2cnc3cccnc32)cc1	–	–	–	·	–	–	·	·	·	·
O=C(COc1ccc(Br)cc1)Nc1ccc(Cc2ccncc2)cc1	–	100	–	–	–	–	–	–	–	–

Screens deposited in PubChem by several laboratories.
